About 8,600 (12%) of roughly 69,000 compounds showed an effect of 50% or more. This is one part of a sample in which strong results are shown more often than they occur.

Results on 30 compounds are retold here after ChEMBL document CHEMBL4513216, “Probing the Open Global Health Chemical Diversity Library for Multistage-Active Starting Points for Next-Generation Antimalarials” (ACS Infect Dis, 2020).

This experiment concerns Plasmodium berghei. As to the kind of experiment: Screen against P. berghei liver stage (PbLuc), transformed with Luciferase, at 10uM. The following applies: tested at 10 uM. In kind it is functional, HepG2.
As for `Cn1cnnc1SCC(=O)N1C[C@@H]2CC[C@H]1CN(Cc1cccnc1)C2`, the INHIBITION stood at 6.28%.
Take `CC(C)Nc1nc2c(c(NC3CC3)n1)CCN(C1CCOCC1)CC2`: the INHIBITION turned out to be 23.1%.
In the case of `O=C(NCCc1cccs1)[C@]12COC[C@H]1CN(c1ncccn1)C2`, the INHIBITION is 52.1%.
The same measure for `CCN1C(=O)[C@]2(CC[C@@H]3CN(C(=O)Nc4ccc(F)cc4)C[C@@H]32)N=C1C`: 22.2%; for `Cc1ccc(-n2nc(C)c3c(C)cc(OCC(=O)NC(C)C)nc32)cc1`: 2.55%; for `CCc1cc(CN(C)C(=O)c2cnn[nH]2)on1`: -47.9%.
The same measure for `Cc1ccc2c(c1)CCC21CCN(C(=O)CN(C)C)CC1`: 38.5%; for `COCC(=O)N1CCC2(CC1)COCCN2Cc1ccc(F)cc1`: 26.4%.
To `COCc1noc(C2(c3ccc(F)cc3)CC2)n1` belongs 11.6%.
`COc1cccc(CN(C)Cc2ccccc2C#N)c1OC`: the INHIBITION was 4.48%.
As for `CCn1cc(-c2cc(-c3cc(CC(=O)O)cs3)nc(N)c2C#N)c(C)n1`, the INHIBITION is 37.6%.
Regarding `Cc1nc(CN(C)Cc2cnc(N3CCOCC3)s2)no1`, the INHIBITION is recorded as 32.1%.
On to `Fc1cnc(N2CCO[C@H]3CN(CC4CCCC4)C[C@H]32)nc1`, for which the INHIBITION stood at -13.3%.
`CNC(=O)C1(N2CCC[C@H]2C(=O)NC2CCOCC2)CCOCC1`: the INHIBITION is reported as 15.4%.
Take `Fc1cccc(CNc2cncc(-n3cccn3)n2)c1`: the INHIBITION is given as 50.1%.
In the case of `CN(C(=O)c1ccccn1)c1nnc(C2CCOC2)s1` (stereo not given), the INHIBITION turned out to be -13.745%.
To `c1ccc(OCCN2CCC(n3cncn3)CC2)cc1` belongs 37.4%; to `N[C@@H]1c2ccccc2C2(CCN(c3cnc4ccccc4n3)CC2)[C@H]1O`, 44.9%; to `CCCc1cc(C(=O)Nc2nc(SC)ns2)n(C)n1`, -106.9%.
On to `CCCN1CCC(c2nc3ccc(-c4ccccc4)cn3n2)CC1`, for which the INHIBITION is listed as 54.8%.
Consider `O=C1CC2(CCN(CCCO)CC2)CN1Cc1ccc(F)c(F)c1`, for which the INHIBITION is 36.8%.
Take `Cn1cnc(S(=O)(=O)NCCN2CCCCCC2)c1Cl`: the INHIBITION is recorded as 31.2%.
To `CC(Cn1ccnc1)NC(=O)N(C)Cc1ccsc1` (stereo not given) belongs 57.4%; to `COc1ccc(NC(=O)N2CCCC2c2ccco2)c(OC)c1` (stereo not given), 41.5%.
Turning to `CN1CC(=O)N(c2ccccc2)CC12CCN(C(=O)c1cccs1)C2` (stereo not given), the INHIBITION is reported as 17.1%.
To `CN(Cc1cccs1)C(=O)CN1CCCCC1Cn1cncn1` (stereo not given) belongs 59.3%; to `COc1ccc(Oc2nccnc2C2CCN(C(C)=O)CC2)cc1`, 58.1%; to `CC(C)(C)c1ccn(C2(C(=O)O)CCN(c3ccnc(N)n3)CC2)n1`, 34.5%.
On to `CC1(C(=O)N2CCOCC2)CNCCO1` (stereo not given), for which the INHIBITION amounted to 6.9%.
Turning to `Cn1cc(CN2CCC(CCC(=O)Nc3ccccc3Cl)CC2)cn1`, the INHIBITION is listed as 34%.
